Measured values: PubChem BioAssay (NCI)
The panel holds about 83,000 compounds, 20% with a hit somewhere; the sample as a whole holds those more often.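 Interpretation: 100, growth as untreated; towards 0, rising growth inhibition; 0, no net growth; 0 to -100, cell death. Compounds scoring below 10 were considered active.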 A number with no mark means an inactive call. Calls of active or inactive are those of the source.

These compounds were tested on HL-60(TB) leukemia (assay: NCI-60 one-dose screen, 48 h (100 = growth as untreated, 0 = no growth, -100 = all killed)). Conditions: 10 µM unless noted.

Going from `C[C@]12CCC(=O)C=C1CC[C@H]1[C@@H]3C[C@@H](O)[C@](O)(C(=O)CO)[C@@]3(C)C[C@H](O)[C@@]12F` to `COC(=O)[C@H]1CCCN1C(=O)[C@H]1CCCN1C(=O)[C@H](Cc1c[nH]c2ccccc12)NC(=S)Nc1cc(C(F)(F)F)cc(C(F)(F)F)c1`, the growth falls from 98.1% to 53.4%.

Going from `FC(F)(F)c1ccc(/C=N/Nc2nnc3n2N=C(c2ccc(Cl)cc2)CS3)cc1` to `C/C(=N\NC(=O)Cn1c(-c2ccc(S(C)(=O)=O)cc2)nc2ccccc21)c1ccc(Cl)cc1`, the growth falls from 93.3% to 74.8%.

Compared with `CN1CCCN(C(c2ccccc2)c2ccc(Br)cc2)CC1` (centres undefined), `O=Cc1c(OCc2cnnn2CC(=O)Nc2ccc(Br)cc2)ccc2ccccc12` is lower in growth: 110% for the first, 105% for the second.

First: CS(=O)(=O)Nc1cccc(-c2ccc3ncnc(Nc4ccc(F)c(Cl)c4)c3c2)c1
Second: COc1ncc(-c2ccc3ncnc(Nc4cccc(Cl)c4)c3c2)cc1N(S(C)(=O)=O)S(C)(=O)=O
The growth of the first is lower: 24.8% for the first, 49.7% for the second.

First: COc1ccc(-n2cnc3c(sc4ncc(Cl)cc43)c2=O)cc1
Second: COc1ccc(-c2cc(=O)n(-c3nc4ccccc4[nH]3)[nH]2)cc1OC
The growth of the first is higher: 90.1% for the first, 35.4% for the second.

Going from `CCN(CC)CCOC(=O)c1ccc(N=Nc2ccc(O)c(OC)c2)cc1` to `CCC(=O)Oc1ccc(/C(=C(\C)c2ccccc2)c2ccc(OCCN(CC)CC)cc2)cc1`, the growth falls from 97.5% to 45.1%.

First: COc1ccc(Nc2ncccc2NC(=O)c2cn(Cc3cccc(Oc4ccccc4)c3)nn2)cc1
Second: Cc1ccc2nc(NC(=O)CSc3nc(-c4ccccc4)c(C#N)c(=O)n3Cc3ccccc3)sc2c1
The growth of the first is lower: 95.9% for the first, 100% for the second.

Compared with `Clc1ccc2c(NCCCNC3CCCCC3)ccnc2c1`, `Cn1ccnc1C(=O)/C=C/c1ccc(CC(=O)NC2CCCCC2)cc1` is lower in growth: 96.1% for the first, 68.1% for the second.

Going from `NCCCn1c2c(c3cc(-c4ccn[nH]4)ccc3c1=O)C(=O)c1ccccc1-2` to `Cc1cccc(-c2nc(C(C)C)sc2-c2ccnc(NCCCNS(=O)(=O)c3ccc(Cl)cc3)c2)c1`, the growth rises from 39.6% to 80.1%.

First: C=CCN1C(=O)/C(=C/C(=O)OC)S/C1=N\NC(=O)c1cc2ccc1/C=C\c1ccc(cc1)/C=C\2
Second: Cc1ccc(/C=C2\C(=O)N(C)c3ccc(S(=O)(=O)Nc4ccc(C(C)(C)C)cc4)cc32)s1
The growth of the first is lower: 91.8% for the first, 93.1% for the second.

First: C=CCCC1(C)NC(=O)NC1=O (centres undefined)
Second: C=CCNCCC#N
The growth of the first is lower: 97.7% for the first, 109% for the second.

Going from `O=[N+]([O-])c1c(O)c(Cl)cc(Cl)c1Cl` to `O=S(=O)(O)c1ccc2cc(O)ccc2c1`, the growth rises from 92.1% to 100%.

Going from `COc1cc2c(cc1-c1c(C)noc1C)ncc1nc(CN3CCOCC3)n([C@H](C)COC(F)F)c12` to `COc1ccc(/C=C2\SC(=S)N(CCCN3CCOCC3)C2=O)c(OC)c1`, the growth rises from 21.7% to 83.1%.

First: CCOC(=O)C(CCC1=NC(C)(C)CC(C)O1)C(=O)OCC (centres undefined)
Second: COc1cc2nc(Nc3cccc(NC(C)=O)c3)nc(N)c2cc1OC
The growth of the first is lower: 56.4% for the first, 102% for the second.

Going from `CN(C)c1ccc(C(c2ccc(O)cc2)c2ccc(N(C)C)cc2)cc1` to `Nc1cnc(C(=O)NNc2nc3cc(F)ccc3n3cccc23)cn1`, the growth falls from 87.1% to 12.1%.

In the case of `c1ccc(-c2nc(N3CCCNCC3)c3nc(-c4ccccc4)oc3n2)cc1`, the growth is reported as -34.6% (active).
For `Cc1cc(N/N=C/c2nc(-c3ccc(Cl)cc3)oc2C)c2cc(Cl)ccc2n1`, the growth was 8.08% (active).
With `Cc1ccc(C(NC(=O)c2ccccc2)c2ccc3cccnc3c2O)cc1` (centres undefined) the growth was -21% (active).
`C=CN(C(=O)N1CCN(c2cc3c(cc2F)c(=O)c(C(=O)O)cn3C2CC2)CC1)c1nc(-c2ccc(OC)cc2)cs1` was tested, and the growth was -22.9% (active).
With `CC1=CC=C(NC(=O)/C=C/c2ccccc2)CC1Nc1nccc(-c2cccnc2)n1` (centres undefined) the growth was -0.0857% (active).
For `CC/C=C\C/C=C\C[C@H]1C/C=C2/C(=O)C=C[C@H]2C/C=C\CCC(=O)O1`, the growth was -5.31% (active).
In the case of `C=C(C)[C@@H]1CC[C@]2(C(=O)OC)CC[C@]3(C)[C@H](CC[C@@H]4[C@@]5(C)CC/C(=N\OCCC(=NCCC#N)NOCCC#N)C(C)(C)[C@@H]5CC[C@]43C)[C@@H]12`, the growth is reported as 0.897% [100 µM] (active).
`CSc1nc2sc3c(c2c(=O)n1-c1ccc(C(C)C)cc1)CCC(=O)C3` was tested, and the growth was 6.88% (active).
For `COc1ccc(-c2nc(-c3nc4cc(C)c(C)cc4[nH]3)cc3c2[nH]c2ccccc23)cc1`, the growth was -31.9% (active).
